The full list was thinned out, with hits kept by preference.
Anesthetic bind: candidate novel general anesthetic via apoferritin binding; Potency, µM (titrated, usually from 77.5 µM), for the others: top-dose activity change, negative = displacement, most hits filed as inhibitors; apoferritin/1-aminoanthracene competitive binding, fluorescence; P02791; 0.074% of 350,000 active; also: potency is read from the fitted curve at half-maximal effect; % is scaled to controls: 0 for no effect and ±100 for the full control effect; nearly all actives have a fitted effect of over 20% in size
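10 uM apoferritin + 50% sat. 1-AMA, PBS; cpd 10 min RT; Ex380/Em535 endpoint; normalized to free probe vs complex; 4-param Hill fit; propofol titration as pos. ctrl.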
Glioma ERSR ind: inducers of ER stress response in human glioma cells; U87-MG GRP78 promoter luciferase reporter, 16 h; Potency, µM, for the others: at the highest dose activation, actives largely listed as activators; 0.02% of 420,000 active; also: potency is read from the fitted curve at half-maximal effect; series mostly up to about 76 µM; % of control where 0% means no effect; nearly all actives have a fitted effect of over 35% in size
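Stably transfected U87-MG glioma cells carrying a GRP78-based luciferase sensor; 16 h compound incubation. Luminescence end-point read 10 min after Bright-Glo addition at room temperature.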
a7 integrin act: activates integrin-mediated alleviation for muscular dystrophy; alpha7betagal myoblasts, beta-gal FDG fluorescence, 48 h; Potency, µM (top dose mostly 38.3 µM), for inactives: top-dose activation, hits mostly activators; 0.064% of 350,000 active;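 also: potency is read from the fitted curve at half-maximal effect; 100% = response of the positive control SU9516; nearly all actives have a fitted effect of over 60% in size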
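alpha7betagal+/- myoblasts (passage 13, 250/well) treated 48 h at 37C with compounds at 1:260 dilution of DMSO stock. Lysed, then beta-galactosidase activity read as FDG fluorescence (ex 480/em 540) after 30 min, with pre-read for autofluorescence.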
ClpP mod: qHTS Assay for Activators of ClpP. Potency, µM (titrated, usually from 57.5 µM), without a hit: at the highest dose activity change, negative = active. 1.9% of 340,000 active. ATP-dependent Clp protease proteolytic subunit (Bacillus subtilis (strain 168)), P80244. purified B. subtilis ClpP, FRET peptide cleavage, 20 min. AID 651965, 2013; active = well fitted falling curve with a large enough effect; inconclusive = small, poorly fitted or top-dose-only effect; inactive = no such curve, though single readings can be large or run the other way; also: potency is read from the fitted curve at half-maximal effect; the source files actives as falling curves though it sought activators and does not explain the sign; nearly all actives have a fitted effect of over 65% in size
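Purified B. subtilis ClpP, 10 microg/mL final in Tris/HCl pH8 with KCl, BSA, glycerol and Tween-20, cleaved an Abz/nitrotyrosine-quenched decapeptide. Fluorescence (ex 320, em 430) was read at 0 and 20 min at room temperature. Delta was normalized to 5.8 microM ADEP and DMSO/no-enzyme controls.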
N370S GC: N370S glucocerebrosidase modulation, Gaucher chaperone candidate; N370S GC spleen homogenate, 4MU-glucoside fluorescence; Potency, µM (titrated, usually from 59.4 µM), without a hit: at the top dose activity change, negative = inhibition, usual class: inhibitors; 0.092% of 330,000 active;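 also: potency is read from the fitted curve at half-maximal effect; 0% = full enzyme activity and -100% = no enzyme basal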
CBFb-RUNX1 inh: blocks binding between human CBF-beta and RUNX1 | Q01196+Q13951 | AlphaScreen CBFb-His/RUNX1-biotin binding, biochemical | Potency, µM (top dose mostly 59.8 µM), for inactives: top-dose activity, negative = inhibition, usual class: inhibitors | 230,000 tested, under 10 active; also: % of control where 0% means no effect
Target sequence (Q01196 whole entry, looked up): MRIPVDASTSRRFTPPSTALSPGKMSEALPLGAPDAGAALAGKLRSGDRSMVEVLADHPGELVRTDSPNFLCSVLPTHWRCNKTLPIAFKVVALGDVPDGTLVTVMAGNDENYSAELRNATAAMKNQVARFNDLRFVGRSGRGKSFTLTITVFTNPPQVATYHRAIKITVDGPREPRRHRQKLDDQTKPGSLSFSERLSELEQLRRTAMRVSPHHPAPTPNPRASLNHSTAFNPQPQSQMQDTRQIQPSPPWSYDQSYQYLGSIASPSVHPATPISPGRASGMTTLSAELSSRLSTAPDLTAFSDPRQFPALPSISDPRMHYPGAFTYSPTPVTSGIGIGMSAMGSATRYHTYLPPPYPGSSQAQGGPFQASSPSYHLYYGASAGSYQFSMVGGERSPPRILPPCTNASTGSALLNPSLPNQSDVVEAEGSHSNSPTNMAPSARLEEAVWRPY
Target sequence (Q13951 whole entry, looked up): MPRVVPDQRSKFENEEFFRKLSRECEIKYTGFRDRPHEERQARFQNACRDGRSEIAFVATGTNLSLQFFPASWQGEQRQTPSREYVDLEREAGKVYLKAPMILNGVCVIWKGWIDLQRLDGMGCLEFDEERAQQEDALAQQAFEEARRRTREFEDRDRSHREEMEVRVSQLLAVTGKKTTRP
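Interaction loss through any mechanism counts as activity. Pre-formed complex of His-CBF-beta and biotin-RUNX1 (30 nM apiece) is incubated with compound 15 min, then with 50 ng nickel and 50 ng streptavidin beads for 90 min before AlphaScreen detection.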
Starred values were filed as active, the others as inactive; ? = inconclusive; / = no result shown; ! = repeats disagree; [ ] = another dose, or the depositor's remark. Unless noted, calls follow the shape of the dose curve; as a rule, active = well fitted curve in the direction sought with a large enough effect; inconclusive = small, poorly fitted or top-dose-only effect, or another doubt; inactive = no such curve, though single readings can be large; an effect the other way counts as inactive or inconclusive.

SMILES	Anesthetic bind	Glioma ERSR ind	a7 integrin act	ClpP mod	N370S GC	CBFb-RUNX1 inh
Nc1c(C(=O)NCCN2CCOCC2)c2nc3ccccc3nc2n1Cc1ccco1	297%	0%	-32%	16µM*	6%	-3%
Nc1ccccc1C(=O)OCCOc1ccccc1	?	-4%	10%	28µM*	10%	19%
CCCCn1c(N)c(C(=O)NCCN2CCOCC2)c2nc3ccccc3nc21	545%	-5%	-5%	11µM*	14%	28%
O=C1OC(c2cc(I)c(O)c(I)c2)(c2cc(I)c(O)c(I)c2)c2ccccc21	-13%	6%	/	/	11%	?
Cc1cccc(-n2c(/C=C/c3ccccc3O)nc3ccccc3c2=O)c1	40%	-4%	/	-13%	/	/
Nc1c(C(=O)OCc2ccccc2)c2nc3ccccc3nc2n1Cc1cccs1	60%	0%	-55%	28µM*	?	?
C[C@]12CC[C@@H]3c4ccc(OC(=O)N(CCCl)CCCl)cc4CC[C@@H]3[C@H]1CC[C@@H]2OP(=O)(O)O	/	-4%	/	/	/	/
CCCCOc1ccc(C(=O)NCCc2csc(-c3ccc(OC)cc3)n2)cc1	3%	-4%	/	22µM*	/	/
COCCCNC(=O)c1c(NC(=O)c2ccccc2Cl)n(Cc2ccccc2)c2nc3ccccc3nc12	-3%	-4%	9%	?	6%	30%
CC1(C)Cc2c(sc3c2C(=O)NC(c2cccnc2)N3)CO1 (stereo unspecified)	13%	-2%	5%	32µM*	8%	3%
Cc1c(N=Cc2c(O)n(Cc3ccccc3)c(=O)[nH]c2=O)c(=O)n(-c2ccccc2)n1C	-11%	-6%	17%	/	1%	12%
O=C(Cn1nc(-c2ccc(Cl)cc2)ccc1=O)N1CCC2(CC1)OCCO2	?	-1%	11µM*	-20%	-9%	-2%
Cc1c(F)c(F)c(COC(=O)C2C(/C=C(\Cl)C(F)(F)F)C2(C)C)c(F)c1F (stereo unspecified)	10%	4%	/	/	-4%	17%
O=c1c(C=NCc2cccs2)c(O)n(C2CCCCC2)c(=O)n1C1CCCCC1	-8%	-5%	22%	-3%	16%	-1%
S=c1[nH]nc(-c2ccco2)n1Cc1ccccc1	-2%	-1%	26%	28µM*	9%	-2%
CCCCn1c(NS(=O)(=O)c2ccccc2)c(C(=O)OCC)c2nc3ccccc3nc21	?	0%	10%	28µM*	20%	?
CN1CC(C(=O)c2ccc(Cl)cc2)C(c2ccc(Cl)cc2Cl)C1 (stereo unspecified)	-5%	-4%	-55%	/	18µM*	/
Cc1ccc(-c2cc(-c3ccc(C)cc3)[n+](C)o2)cc1	-8%	-3%	-45%	14µM*	-3%	11%
C[C@]12CC[C@@H]3c4ccc(OC(=O)N(CCCl)CCCl)cc4CC[C@H]3[C@@H]1CC[C@@H]2OP(=O)(O)O	/	-1%	/	/	/	/
Cc1cccc(N2CCc3c2nc2ccccc2c3N)c1	4%	2%	-23%	25µM*!	9%	-1%
CC1CCC(C(C)C)C(OC(=O)COC(=O)c2ccccc2N)C1 (stereo unspecified)	95%	7%	1%	28µM*	23%	1%
O=C(NCC(c1cccnc1)N1CCN(c2ccccc2F)CC1)Oc1ccccc1 (stereo unspecified)	-16%	-6%	-10%	22µM*	-8%	-7%
CC(C)c1cc2c(c(O)c1O)[C@@]1(C(=O)O)CCCC(C)(C)[C@@H]1CC2	?	12%	/	/	-4%	-20%
Cc1ccc(-c2cc(-c3ccc(C)cc3)[n+](-c3ccccc3)c(-c3ccc(C)cc3)c2)cc1	/	-10%	-41%	4%	-4%	/
C=CCOC(=O)c1ccccc1N	/	-4%	/	4%	1%	0%[21.7 µM]
SMILES	Anesthetic bind	Glioma ERSR ind	a7 integrin act	ClpP mod	N370S GC	CBFb-RUNX1 inh
C/C(=N\NC(N)=S)C12CC3CC(CC(C3)C1)C2	8.9µM*	0%	-18%	1%	/	-6%
CC(N)C(=O)c1ccccc1 (stereo unspecified)	/	-3%	/	/	/	/
COC(=O)c1cc2c(s1)=NC=NP=2(N1CCOCC1)N1CCOCC1	-1%	-5%	-2%	28µM*!	9%	10%
N=C1c2ccccc2CN1c1cccc([N+](=O)[O-])c1	-13%	7%	-38%	0%	-22%	-1%
[N-]=[N+]=[N-]	/	/	/	/	-7%	5%[21.7 µM]
Cc1oc(-c2cccs2)nc1CSCC(=O)N1CCC2(CC1)OCCO2	-9%	-2%	-21%	1.4µM*	6%	-1%
Nc1c(C(=O)NCCN2CCOCC2)c2nc3ccccc3nc2n1Cc1ccccc1	121%	-4%	-10%	/	10%	?
CCC(C)NC(=O)c1c(N)n(CC2CCCO2)c2nc3ccccc3nc12 (stereo unspecified)	457%	-8%	-2%	35µM*	?	?
C=C/C=C/CC1=C(C)[C@@H](OC(=O)[C@@H]2[C@@H](/C=C(\C)C(=O)OC)C2(C)C)CC1=O (tested in a mixture with another compound)	/	-5%	/	/	/	/
CC1=NN(c2ccccc2)C(=O)/C1=C/c1c(O)[nH]c(=S)[nH]c1=O	-3%	-3%	11%	25µM*	6%	-3%
CC(=O)C1C(N2CC2)CC2C3CCC4=CC(=O)CCC4(C)C3CCC21C (stereo unspecified)	/	-1%	-35%	14µM*	/	/
CCCNc1oc(-c2cccc3ccccc23)nc1C#N	103%	1%	5%	28µM*	28%	15%
C=CCNC(=O)c1c(N)n(Cc2ccco2)c2nc3ccccc3nc12	321%	-5%	-20%	16µM*	?	26%
COc1cc2c3cc1Oc1c(OC)c(OC)cc4c1[C@@H](Cc1ccc(OC(=O)c5ccc([N+](=O)[O-])cc5)c(c1)Oc1ccc(cc1)C[C@@H]3N(C)CC2)N(C)CC4	4%	-4%	/	/	?	10%
Cc1cc(NC(=O)c2cccn(Cc3ccccc3)c2=O)no1	6%	-2%	/	-13%	/	/
CC(C)(C)OC(=O)c1c(N)n(Cc2ccco2)c2nc3ccccc3nc12	706%	5%	-13%	-1%	?	12%
CCOC(=O)C(SP(=S)(OC)OC)c1ccccc1 (stereo unspecified)	0%	-5%	/	/	-1%	21%
Cc1cc(OCc2ccc([N+](=O)[O-])cc2)c2c3c(c(=O)oc2c1)CCCC3	-10%	0%	11%	0%	9%	2%
Nc1c(C(=O)NCCc2ccccc2)c2nc3ccccc3nc2n1CCN1CCOCC1	7%	2%	-18%	?	?	?

Screening data as filed in PubChem.
